Data taken from PubChem BioAssay AID1851 (National Center for Advancing Translational Sciences (NCATS), 2009).
Values joined by “and” are separate entries in the source; they are usually repeats but may differ in a detail not shown here. Equal values may be shown once. Out of some 16,000 compounds screened, about 4,000 (25%) were called active. Another 26% or so got no clear call; they are omitted. Calls come from the whole dose curve; as a rule, active = well fitted curve in the direction sought with a large enough effect; inconclusive = small, poorly fitted or top-dose-only effect, or effect the other way; inactive = no such curve, though single readings can be large or run the other way. These entries were drawn from the full list. Where a structure was tested more than once in an assay, its records may differ in their call.

The compounds below were run against Cytochrome P450 2C9 (Homo sapiens) (UniProt P11712) (assay: Cytochrome panel assay with activity outcomes). Conditions: recombinant CYP, pro-luciferin dealkylation, luminescence, p450-cyp2c9; series mostly up to 57.1 µM.
Chain of Cytochrome P450 2C9 (Homo sapiens) (P11712 whole entry, looked up): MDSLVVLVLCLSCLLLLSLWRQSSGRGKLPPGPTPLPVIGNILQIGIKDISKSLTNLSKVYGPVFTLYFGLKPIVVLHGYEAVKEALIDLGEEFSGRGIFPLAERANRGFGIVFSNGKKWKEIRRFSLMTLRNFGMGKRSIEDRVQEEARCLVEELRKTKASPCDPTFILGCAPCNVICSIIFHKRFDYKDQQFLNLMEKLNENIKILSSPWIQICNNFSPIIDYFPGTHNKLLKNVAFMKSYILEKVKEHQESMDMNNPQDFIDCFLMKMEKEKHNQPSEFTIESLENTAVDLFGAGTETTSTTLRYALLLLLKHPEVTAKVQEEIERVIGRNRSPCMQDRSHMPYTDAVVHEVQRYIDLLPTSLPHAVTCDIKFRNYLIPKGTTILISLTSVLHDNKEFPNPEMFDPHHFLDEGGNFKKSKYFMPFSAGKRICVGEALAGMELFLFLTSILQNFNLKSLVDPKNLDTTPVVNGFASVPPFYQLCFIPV
% is set by controls: 0 for no effect and ±100 for the full control effect.

Row | Structure (SMILES) | activity, negative = inhibition | AC50
1 | CN1[C@@H]2CC[C@H]1CC(O[C@@H](c1ccccc1)c1ccc(Cl)cc1)C2 (some centres undefined) | inactive | –
2 | COCCCNC(=S)NC1CC2CCCC(C1)N2Cc1cccs1 (centres undefined) | inactive | –
3 | Cn1c[n+](C)cc1C(O)c1ccccc1 (centres undefined) | inactive | –
4 | COc1cc2c3cc1Oc1c(O)c(OC)cc4c1[C@@H](Cc1ccc(cc1)Oc1cc(ccc1O)C[C@H]3N(C)CC2)N(C)CC4 | 2.87% [at 11.4 µM] (inactive) | –
5 | C=C(CC1(CNP(=O)(c2ccccc2)c2ccccc2)CC1)c1ccccc1 | – | 10 µM (active)
6 | CC(C)CN1CCCC2(CCN(C(=O)c3ccncc3)CC2)C1 | inactive | –
7 | NCCCC[C@H](N[C@@H](CCc1ccccc1)C(=O)O)C(=O)N1CCC[C@H]1C(=O)O | -10.5% [at 25.6 µM] (inactive) | –
8 | O=c1cccc2n1CC1CNC[C@H]2C1 | inactive | –
9 | CC[C@@]1(O)C(=O)OCc2c1cc1n(c2=O)Cc2cc3ccccc3nc2-1 | inactive | –
10 | CS(=O)c1ccc(-c2nc(-c3ccc(F)cc3)c(-c3ccncc3)[nH]2)cc1 (centres undefined) | – | inactive and 2 µM (active)
11 | NC(=NCCc1ccc(I)cc1)SCCCc1cnc[nH]1 | inactive | –
12 | C#C[C@@]1(O)CC[C@@H]2[C@@H]3CCC4=CC(=O)CC[C@@]4(C)[C@H]3CC[C@]21C | inactive | –
13 | Cc1cc(C)c(C#N)c(SCC(=O)c2ccc(Cl)cc2Cl)n1 | – | 5.01 µM (active)
14 | O=C(O)C(C(=O)O)P(=S)(S)c1ccccc1 (centres undefined) | 4.02% [at 11.4 µM] (inactive) | –
15 | O[C@@H](c1cc(-c2ccccc2)nc2c1ccc1ccccc12)[C@@H]1CCCCN1 | -8.99% [at 11.4 µM] (inactive) | –
16 | c1ccc2c(c1)-c1ccccc1C2N1CC2CCC(CC2)C1 | -14.3% [at 11.4 µM] (inactive) | –
17 | O=C(Cn1ncc2ccsc2c1=O)N1CCC2(CC1)OCCO2 | inactive | –
18 | CC(C)CN1CC2(CCN(C(=O)c3ccncc3)CC2)C1 | inactive | –
19 | C#CCN[C@@H](C)Cc1ccccc1 | inactive | –
20 | CCc1ccc(CCN2CCCCC2)nc1 | -14.9% [at 11.4 µM] (inactive) | –
21 | O=C(c1cc(-c2ccccc2)nc2ccccc12)N1CCC2(CC1)OCCO2 | – | 28.2 µM (active)
22 | c1ccc(CN2CCCC3(CCNCC3)C2)cc1 | inactive | –
23 | COc1cc(CCN)ccc1O | inactive | –
24 | CCOC(=O)c1ncn2c1CN(C)C(=O)c1cc(F)ccc1-2 | inactive | –

Row | Structure (SMILES) | activity, negative = inhibition | AC50
25 | C[C@]12CC[C@H](O)C[C@@H]1CC[C@H]1[C@H]2CC[C@]2(C)C(=O)CC[C@@H]12 | inactive | –
26 | NC(N)=NS(=O)(=O)c1ccc(N)cc1 | 8.95% [at 25.6 µM] (inactive) | –
27 | N=C(N)SCc1ccc(Cl)c2ccccc12 (tested in a mixture with another compound) | 9.59% [at 11.4 µM] (inactive) | 3.98 µM (active)
28 | O=C(O)c1ccccc1-c1c2cc(Br)c(=O)cc-2oc2[c]([Hg])c(O)c(Br)cc12 | – | 0.631 µM (active)
29 | CC[N+](CC)(CC)CCOc1cccc(OCC[N+](CC)(CC)CC)c1OCC[N+](CC)(CC)CC | inactive | –
30 | O=C1OC(=O)[C@@H]2[C@@H]1[C@@H]1CC[C@H]2O1 | inactive | –
31 | Cc1ccccc1-c1nc(CS(=O)CC(=O)N2CCC3(CC2)OCCO3)c(C)o1 (centres undefined) | – | 5.01 µM (active)
32 | CC(C)CCn1c(N)c(C(=O)NCc2cccs2)c2nc3ccccc3nc21 | – | 10 µM (active)
33 | N#Cc1ccc(CN2CC[C@@]3(CCCNC3)C2)cc1 | inactive | –
34 | COC(=O)C[C@](O)(CCCC(C)(C)O)C(=O)O[C@@H]1C(OC)=C[C@]23CCCN2CCc2cc4c(cc2[C@H]13)OCO4 | inactive | –
35 | O=C(Nc1ccc(C(F)(F)F)cc1)c1cccn(Cc2ccc3c(c2)OC(F)(F)O3)c1=O | – | 8.91 µM (active)
36 | CN1CC[C@@]2(CCCN(C(=O)c3csnn3)C2)C1 | inactive | –
37 | O=C(Oc1ccccc1)N1CCC2(CCCN(Cc3ccccc3)C2)CC1 | inactive | –
38 | C[C@H](NC(C)(C)C)C(=O)c1cccc(Cl)c1 | inactive | –
39 | CC(C)(C)NC[C@@H](O)COc1cccc2[nH]c(C#N)cc12 | inactive | –
40 | COc1ccc(OC)c([C@H](O)[C@H](C)N)c1 | inactive | –
41 | CN1C(=O)c2ccccc2Sc2ccc(C(=O)N3CCC4(CC3)OCCO4)cc21 | – | 8.91 µM (active)
42 | Oc1ccc2c3c1O[C@H]1c4oc5ccccc5c4C[C@]4(O)[C@H](C2)N(CC2CC2)CC[C@@]314 | inactive | –
43 | CC[N+](CC)(CCNC(=O)C(=O)NCC[N+](CC)(CC)Cc1ccccc1Cl)Cc1ccccc1Cl | inactive | –
44 | C[C@]12N[C@H](Cc3ccccc31)c1ccccc12 | inactive | –
45 | CCCCC/C=C\C/C=C\C/C=C\C/C=C\CCCC(=O)Nc1ccc(O)cc1 | – | 5.01 µM (active)
46 | O=C(/C=C\c1ccc(Cl)cc1)N[C@@]12CCC(=O)[C@@H]3Oc4c(O)ccc5c4[C@@]31CCN(CC1CC1)[C@@H]2C5 | – | 15.8 µM (active)
47 | CC[C@@]1(c2ccc(N)cc2)CCC(=O)NC1=O | inactive | –
48 | CCC1(C)CC(=O)NC(=O)C1 | -12.8% [at 25.6 µM] (inactive) | –
